Test [1] can be described thus: qHTS of pediatric cancer cell lines to identify multiple opportunities for drug repurposing: Primary screen for RD cells (AID 1347104). Note: nearly all actives have a fitted effect of over 55% in size. Note: potency is the fitted concentration of half-maximal effect. The essentials: (§1)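 CRCs from 8- or 11-point titrations (lowest final 0.59 nM NPC, 0.78 nM MIPE). Cell viability: CellTiter-Glo after 48 h incubation, 15 min room-temperature development, luminescence imaging.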
(In general: In qHTS, concentration-response curves come from the screen itself.)

The nature of test [2]: qHTS of pediatric cancer cell lines to identify multiple opportunities for drug repurposing: Primary screen for MG 63 (6-TG R) cells (AID 1347105). Note: nearly all actives have a fitted effect of over 50% in size. Note: potency is the fitted concentration of half-maximal effect. The method in brief:
as §1

The nature of test [3]: qHTS of pediatric cancer cell lines to identify multiple opportunities for drug repurposing: Primary screen for control Hh wild type fibroblast cells (AID 1347106).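 Note: series mostly up to about 46 µM; a drop in luminescence marks cytotoxicity and a rise apparent proliferation; nearly all actives have a fitted effect of over 55% in size.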 The essentials: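 Viability after 48 h compound treatment at 37C, 500-1,000 cells/well, read as ATP luminescence with CellTiter-Glo. Primary screens used 11-point (MIPE, 0.78 nM-46 µM) or 8-point (NPC, 0.59 nM-46 µM) final concentrations; follow-up screens used 11-point dilutions.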

Test [4] can be described thus: qHTS of pediatric cancer cell lines to identify multiple opportunities for drug repurposing: Primary screen for Rh30 cells (AID 1347107). Note: series mostly up to about 46 µM; nearly all actives have a fitted effect of over 75% in size. The essentials: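 Cells (500-1,000/well) in growth media were settled 5 h at 37 degrees C, then given compounds for 48 h. Viability was read as CellTiter-Glo luminescence. Primary runs used MIPE at 11 points (0.78 nM-46 µM) and NPC at 8 points (0.59 nM-46 µM); follow-ups used 11 points.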

Test [5] in a line: qHTS of pediatric cancer cell lines to identify multiple opportunities for drug repurposing: Primary screen for Rh41 cells (AID 1347108).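 Note: series mostly up to about 46 µM; luminescence drop marks cytotoxic hits; nearly all actives have a fitted effect of over 70% in size.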 The essentials: as §1

Inconclusive results are not listed. Calls of active or inactive are those of the source. Calls come from the whole dose curve; as a rule, active = well fitted curve in the direction sought with a large enough effect; inconclusive = small, poorly fitted or top-dose-only effect, or another doubt; inactive = no such curve, though single readings can be large; an effect the other way counts as inactive or inconclusive.

With `CC1CCCCN1CCCOC(=O)c1ccc(OC2CCCCC2)cc1` (configuration not stated), the Potency result in test [1], in test [2], in test [3] and in test [4] was “inactive” each time.
`CC(C)C(=O)OCc1cccc(OC(=O)[C@@H]2N3C(=O)[C@@H](NC(=O)Cc4ccccc4)[C@H]3SC2(C)C)c1`: the Potency entry in test [1], in test [2], in test [3] and in test [4] was “inactive” each time.
In the case of `CCOC(=O)N1CCC(Nc2ccc(Cl)cc2N)CC1`, the Potency result in test [1], in test [2], in test [3] and in test [4] was “inactive” in each case.
Consider `CCCCCCCCCCCCCCCCCCN(C)C`, for which the Potency result in test [1], in test [2], in test [3] and in test [4] was “inactive” throughout.
`CN(C)[C@@H]1C(=O)C(C(N)=O)=C(O)[C@@]2(O)C(=O)C3=C(O)c4c(O)cccc4C[C@H]3C[C@@H]12`: the Potency entry in test [1], in test [2] and in test [3] was “inactive” in each case.
In the case of `Nc1nc2ccccc2n1Cc1ccc(F)cc1`, the Potency entry in test [1], in test [2] and in test [3] was “inactive” in each case.
In the case of `CCCCOCCOC(=O)c1cccnc1`, the Potency result in test [1], in test [2], in test [3] and in test [4] was “inactive” in each case.
For `O=C(O)c1ccccc1S`, the Potency entry in test [1] and in test [2] was “inactive” each time.
Take `CC(C)(C)c1ccc(O)c(O)c1`: the Potency in test [1] was 8.63 µM (active).
As for `NC(=O)NC1N=C([O][Al])NC1=O` (configuration not stated), the Potency result in test [1], in test [2], in test [3] and in test [4] was “inactive” in each case.
For the compound `COC(=O)c1cc(Cl)ccc1NS(=O)(=O)C(F)(F)F`, the Potency entry in test [1], in test [2], in test [3] and in test [4] was “inactive” each time.
On to `O=C1c2ccccc2CCc2ccccc21`, for which the Potency result in test [1], in test [2], in test [3] and in test [4] was “inactive” each time.
On to `CC1CC(=O)NN=C1c1ccc(NCC(C)(C)NCC(O)COc2cc(Cl)ccc2C#N)cc1` (configuration not stated), for which the Potency entry in test [1], in test [2], in test [3] and in test [4] was “inactive” each time.
Regarding `O=C(c1ccco1)N1CCNCC1`, the Potency result in test [1], in test [2], in test [3] and in test [4] was “inactive” each time.
On to `COc1ccc2cc(C=O)ccc2c1`, for which the Potency result in test [1], in test [2], in test [3] and in test [4] was “inactive” each time.
For the compound `O=C(Nc1ccc(Cl)cc1)Nc1ccc(Cl)c(C(F)(F)F)c1`, the Potency in test [1] is 11.9 µM (active); in test [2], 21.1 µM (active).
In the case of `CCCCN(CCCC)C(C(N)=O)c1ccc(OC)cc1` (configuration not stated), the Potency result in test [1], in test [2], in test [3] and in test [4] was “inactive” in each case.
`CCCCC/C=C\C/C=C\CCCCCCCC(=O)NC(C)c1ccccc1` (configuration not stated): the Potency entry in test [1], in test [2], in test [3] and in test [4] was “inactive” throughout.
As for `CCOC(=O)Cn1cccc1-c1nc(-c2ccc(OC)cc2)c(-c2ccc(OC)cc2)s1`, the Potency entry in test [1], in test [2], in test [3] and in test [4] was “inactive” throughout.
Consider `O=C(O)c1ccccc1Nc1cc(Cl)ccc1C(=O)O`, for which the Potency result in test [1], in test [2], in test [3] and in test [4] was “inactive” each time.
Take `C[C@@H]1C[C@H]2[C@@H]3CCC4=CC(=O)C=C[C@]4(C)[C@@]3(F)[C@@H](O)C[C@]2(C)[C@@]1(O)C(=O)COC(=O)c1ccncc1`: the Potency entry in test [1], in test [2], in test [3] and in test [4] was “inactive” in each case.
With `N#Cc1cc(NC(=O)C(=O)O)c(Cl)c(NC(=O)C(=O)O)c1`, the Potency entry in test [1], in test [2] and in test [3] was “inactive” in each case.
Take `O=C(CCCl)NCc1ccccc1`: the Potency entry in test [1], in test [2], in test [3] and in test [4] was “inactive” each time.
Take `C[C@H]1C[C@H](O)c2ccsc2S1(=O)=O`: the Potency result in test [1], in test [2], in test [3] and in test [4] was “inactive” each time.
`CC(=O)OCC(=O)Nc1cc(C#N)cc(NC(=O)COC(C)=O)c1Cl`: the Potency result in test [1], in test [2], in test [3] and in test [4] was “inactive” each time.
Consider `Cc1cccc(C)c1NC(=O)c1cc(S(N)(=O)=O)c(Cl)cc1O`, for which the Potency result in test [1], in test [2], in test [3] and in test [4] was “inactive” throughout.
As to `COC(=O)c1cc(Cl)ccc1OC`, the Potency result in test [1], in test [2], in test [3] and in test [4] was “inactive” throughout.
For `O=C(O)Cc1ccc(OCCNC[C@H](O)c2ccccc2)cc1`, the Potency result in test [1], in test [2], in test [3] and in test [4] was “inactive” in each case.
On to `O=[N+]([O-])c1cncn1CCN1CCOCC1`, for which the Potency result in test [1], in test [2], in test [3] and in test [4] was “inactive” throughout.
For the compound `CC(C)OP(=O)(CP(=O)(OC(C)C)OC(C)C)OC(C)C`, the Potency entry in test [1], in test [2], in test [3] and in test [4] was “inactive” each time.
In the case of `Cc1ccc2c(Cl)cc(Cl)c(O)c2n1`, the Potency result in test [1], in test [2], in test [3] and in test [4] was “inactive” each time.
For `CC[N+]1(CC)CCC(=C(c2ccccc2)c2ccccc2)C1C` (configuration not stated), the Potency result in test [1], in test [2], in test [3] and in test [4] was “inactive” each time.
For the compound `Nc1ccc(C(=O)OCC(O)CO)cc1` (configuration not stated), the Potency entry in test [1], in test [2], in test [3] and in test [4] was “inactive” each time.
In the case of `CCCCCCCCCCCCCC[N+](C)(C)C`, the Potency in test [1] is 11.9 µM (active).
`COc1cc2nc(Cl)nc(N)c2cc1OC`: the Potency entry in test [1], in test [2] and in test [3] was “inactive” each time.
On to `NS(=O)(=O)c1cc2c(cc1Cl)CN(C1CCCCC1)C2=O`, for which the Potency entry in test [1], in test [2] and in test [3] was “inactive” each time.
With `O=C(CCCl)NCCc1ccccc1`, the Potency result in test [1], in test [2], in test [3] and in test [4] was “inactive” each time.
Turning to `O=C(O)c1ccc(OCCN2CCCCC2)cc1`, the Potency result in test [1], in test [2], in test [3] and in test [4] was “inactive” in each case.
As for `C=C(C)C(=O)OCC(O)CO` (configuration not stated), the Potency result in test [1], in test [2], in test [3], in test [4] and in test [5] was “inactive” throughout.
`Cc1cccc(C)c1NC(=O)c1ccc(N)cc1`: the Potency entry in test [1], in test [2], in test [3], in test [4] and in test [5] was “inactive” throughout.
As to `CCOCCn1c(C2CCN(CCc3ccc(C(C)(C)C(=O)O)cc3)CC2)nc2ccccc21`, the Potency result in test [1], in test [2], in test [3], in test [4] and in test [5] was “inactive” each time.
For the compound `CCCc1ccc(OCC(=O)N2CCN(C(=O)COc3ccc(CCC)cc3OC)CC2)c(OC)c1`, the Potency result in test [1], in test [2], in test [3], in test [4] and in test [5] was “inactive” in each case.
`CCC(CN)=C(c1ccccc1)c1ccccc1`: the Potency result in test [1], in test [2], in test [3], in test [4] and in test [5] was “inactive” each time.
On to `NCC(=O)O`, for which the Potency entry in test [1], in test [2], in test [3], in test [4] and in test [5] was “inactive” in each case.
